# Source: PubChem BioAssay (EPA / NIEHS)
# Results filed as inconclusive are left out. Some structures have more than one record in an assay (separate samples or runs), and their calls can disagree. The source made the active and inactive calls. Rule for the calls: active = hit-call score of the fitted dose curve at least 0.9, where 1 is the maximum; inconclusive = response in the unintended direction; inactive = score below 0.9.
# Target: human IkappaB Kinase alpha (IKKa), CHUK (gene 1147) (UniProt O15111)
# Sequence (O15111 whole entry, looked up): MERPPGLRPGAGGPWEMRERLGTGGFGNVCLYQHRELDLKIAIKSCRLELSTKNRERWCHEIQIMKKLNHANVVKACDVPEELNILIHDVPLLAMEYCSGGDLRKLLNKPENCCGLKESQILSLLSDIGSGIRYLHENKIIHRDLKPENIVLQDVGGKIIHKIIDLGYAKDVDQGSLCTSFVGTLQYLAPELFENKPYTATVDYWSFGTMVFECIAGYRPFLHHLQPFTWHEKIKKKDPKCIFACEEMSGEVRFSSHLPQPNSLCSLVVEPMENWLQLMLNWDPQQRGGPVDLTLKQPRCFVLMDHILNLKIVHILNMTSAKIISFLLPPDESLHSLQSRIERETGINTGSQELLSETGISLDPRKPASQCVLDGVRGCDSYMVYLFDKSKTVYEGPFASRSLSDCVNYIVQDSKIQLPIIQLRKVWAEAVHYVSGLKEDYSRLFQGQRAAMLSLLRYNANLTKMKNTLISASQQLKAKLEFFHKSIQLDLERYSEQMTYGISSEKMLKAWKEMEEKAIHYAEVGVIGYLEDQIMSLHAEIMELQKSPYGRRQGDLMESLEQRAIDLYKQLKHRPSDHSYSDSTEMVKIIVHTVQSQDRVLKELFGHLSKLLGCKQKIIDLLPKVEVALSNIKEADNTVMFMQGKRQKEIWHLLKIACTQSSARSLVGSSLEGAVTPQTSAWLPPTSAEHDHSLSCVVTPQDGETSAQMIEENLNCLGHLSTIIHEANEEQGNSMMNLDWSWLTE
# Test: NVS_ENZ_hIKKa: NovaScreen (NVS) Enzymatic Assay for human IkappaB Kinase alpha (IKKa) (AID 2283167)
# Experimental: NVS_ENZ_hIKKa is a biochemical, single-readout assay that uses extracted gene-proteins in a cell-free assay. Measurements were taken 1 hour after chemical dosing in a 384-well plate.NVS_ENZ_hIKKa is one of one assay component(s) measured or calculated from the NVS_ENZ_hIKKa assay. It is designed to make measurements of enzyme activity, a form of enzyme reporter, as detected with fluorescence intensity signals by Fluorescence and electrophoretic mobility shift technology.Data from the assay component NVS_ENZ_hIKKa was analyzed into 1 assay endpoint. This assay endpoint, NVS_ENZ_hIKKa, was analyzed in the positive analysis fitting direction relative to DMSO as the negative control and baseline of activity. Using a type of enzyme reporter, loss-of-signal activity can be used to understand changes in the enzymatic activity as they relate to the gene CHUK. Furthermore, this assay endpoint can be referred to as a primary readout, because this assay has produced multiple assay endpoints where this one serves a enzymatic activity function. To generalize the intended target to other relatable targets, this assay endpoint is annotated to the kinase intended target family, where the subfamily is serine/threonine kinase.
# Binding assays used specific radioligands (tritiated, iodinated) with non-radioactive competitive displacement ligands in agonist or antagonist protocols (as indicated) and various reference compounds and inhibitors to titrate specific binding to receptors and transporters. Most enzyme assays (CYPs, kinases, phosphatases, proteases, HDACs) used recombinant protein and specific substrates (fluorescence mostly, some colorimetric and radioactive) and inhibitors, followed by a biochemical separation of substrate and product. All assays for the biochemical HTS were initially run in duplicate at a single concentration (10 uM for CYP450 assays and 25 uM for all others). Assay-chemical combinations meeting a pre-defined threshold (e.g., 30% inhibition and other criteria defined below) were then run in singleton concentration-response format with maximum concentration of 20 uM for CYPs and 50 uM for all others. Each assay was run with positive and negative controls, and concurrent controls on every plate. The follow-up (secondary) screen tested active chemical-pairs in concentration series, as well as a few additional assays not tested in the primary screen, some selected negative inactives, and several cases re-run in the concentration series for confirmatory purposes.
Compound,AC50,outcome
CCCCCCCCCCCCc1ccccc1S(=O)(=O)O,31.7 µM (active),
CCCCCCCC/C=C\CCCCCCCC(=O)OC[C@@H](O)[C@H]1OC[C@H](O)[C@H]1O,,inactive
CCN(CC)CCNc1ccc(CNC=O)c2sc3ccc(OC)cc3c(=O)c12,,inactive
CN(C)c1ccc(N=NS(=O)(=O)O)cc1,,inactive
CCCC(CCC)C(=O)O,,inactive
S=C(S)NCCNC(=S)S.[Mn+2].[S-]C([S-])=NCCN=C([S-])[S-].[Zn+2],18.2 µM (active),inactive
S=C([S-])NCCNC(=S)[S-].[Mn+2],30.1 µM (active),
CCc1c(C(=O)NN2CCCCC2)nn(-c2ccc(Cl)cc2Cl)c1-c1ccc(Br)cc1,,inactive
O=C(OCCOCCOC(=O)c1ccccc1)c1ccccc1,,inactive
O=c1[nH]cnc2c1ncn2[C@H]1CC[C@@H](CO)O1,,inactive
CC/C(=C(\c1ccccc1)c1ccc(OCCN(C)C)cc1)c1ccccc1,,inactive
